This is an account of results in article PMC6792352, “Limited Chemical Structural Diversity Found to Modulate Thyroid Hormone Receptor in the Tox21 Chemical Library” (Environmental Health Perspectives, 2019).

The structures appear in SMILES notation. Where a name gives a salt, the structure may show the parent alone.

The test relates to thyroid hormone receptor (endogenous TRα and TRβ). Set-up: species or system GH3-TRE-Luc (rat pituitary); GH3-TRE-Luc luciferase reporter, antagonist mode against 1 nM T3, loss of signal, qHTS. The settings on record: read-out: Average AC50 (uM) GH3-TRE-Antag, antagonist mode, 1 nM T3, no GH3 cytotoxicity hit.
As for `OC1CCCCCCCCCCC1` [Cyclododecanol], the concentration at half-maximal activity (AC50) was 47.7 µM.

Consider `C[C@H]1O[C@@H](O[C@H]2[C@@H](O)C[C@H](O[C@H]3[C@@H](O)C[C@H](O[C@H]4CC[C@@]5(C)[C@H](CC[C@@H]6[C@@H]5C[C@@H](O)[C@]5(C)[C@@H](C7=CC(=O)OC7)CC[C@]65O)C4)O[C@@H]3C)O[C@@H]2C)C[C@H](O)[C@@H]1O` [Digoxin], for which the AC50 was above 50 µM.

Regarding `COc1cccc(N)c1` [3-Methoxyaniline], the AC50 was determined as 80.8 µM.

For `Oc1c(I)cc(I)c2cccnc12` [Iodoquinol], the AC50 was determined as 11.5 µM.

As for `O=S(=O)(O)c1ccccc1/C=C/c1ccc(-c2ccc(/C=C/c3ccccc3S(=O)(=O)O)cc2)cc1` [Disodium 4,4'-bis(2-sulfostyryl)biphenyl], the AC50 was determined as 26.4 µM.

For the molecule `Cn1c(CCCC(=O)O)nc2cc(N(CCCl)CCCl)ccc21` [Bendamustine], the AC50 amounted to 28 µM.

Regarding `Cc1ccc(-n2nc(C(C)(C)C)cc2NC(=O)Nc2ccc(OCCN3CCOCC3)c3ccccc23)cc1` [Doramapimod], the concentration at half-maximal activity (AC50) turned out to be 45.9 µM.

For the molecule `CC(C)NCC(O)COc1ccc(CCOCC2CC2)cc1` (stereo not drawn) [Betaxolol], the AC50 worked out at 39.4 µM.

As for `Cc1ccc2oc(CN(Cc3ccccc3)C(=O)Nc3c(F)cc(F)cc3F)c(-c3ccc(Cl)cc3)c2c1` [FR145237], the AC50 is 4.47 µM.

As to `CO/C=C(/C(=O)OC)c1ccccc1COc1cccc(C(F)(F)F)n1` [Picoxystrobin], the AC50 came out at 0.276 µM.

As for `CC(=O)C(Cl)C(=O)N(C)C` (stereo not drawn) [2-Chloro-N,N-dimethyl-3-oxobutanamide], the AC50 is 90.4 µM.

Take `CCCN(CC)CC1COC2(CCC(C(C)(C)C)CC2)O1` (stereo not drawn) [Spiroxamine]: the half-maximal activity concentration (AC50) amounted to 66.6 µM.

`CCN(CC)c1ccc2c(C)cc(=O)oc2c1` [7-Diethylamino-4-methylcoumarin]: the AC50 amounted to 85.7 µM.

`Cc1c(Nc2ncccc2C(=O)O)cccc1C(F)(F)F` [Flunixin meglumine]: the half-maximal activity concentration (AC50) amounted to 2.85 µM.

Regarding `C=CC(=O)OCCC#N` [2-Cyanoethyl prop-2-enoate], the AC50 stood at 62.7 µM.

Regarding `C/C=C(C)/C=C/C=C(C)C` [2,6-Dimethyl-2,4,6-octatriene], the concentration at half-maximal activity (AC50) is above 90 µM.

For the molecule `COc1ccc(C(CN(C)C)C2(O)CCCCC2)cc1` (stereo not drawn) [Venlafaxine hydrochloride], the half-maximal activity concentration (AC50) came out at 71 µM.

As for `OCCCCCCCCCCCCBr` [12-Bromo-1-dodecanol], the AC50 turned out to be 85.6 µM.

Consider `CCOC(=O)n1ccn(C)c1=S` [Carbimazole], for which the half-maximal activity concentration (AC50) was above 20 µM.

Turning to `CCc1ccc(CCOc2ccc(CC3SC(=O)NC3=O)cc2)nc1` (stereo not drawn) [Pioglitazone hydrochloride], the AC50 is above 50 µM.

With `C[C@]12CCC(=O)C=C1CC[C@@H]1[C@@H]2CC[C@@]2(C)[C@H]1CC[C@]2(O)C(=O)CO` [Cortodoxone], the concentration at half-maximal activity (AC50) is 21.8 µM.

On to `CN1CCCN=C1COC(=O)C(O)(c1ccccc1)C1CCCCC1` (stereo not drawn) [Oxyphencyclimine hydrochloride], for which the AC50 worked out at 43.3 µM.

As to `Cl[C@H]1[C@H](Cl)[C@@H](Cl)[C@@H](Cl)[C@H](Cl)[C@H]1Cl` [Lindane], the AC50 worked out at 81.2 µM.

Consider `O=C(Nc1ccc(/C=C/c2ccc(NC(=O)c3cc(S(=O)(=O)O)c4cccnc4c3O)cc2S(=O)(=O)O)c(S(=O)(=O)O)c1)c1cc(S(=O)(=O)O)c2cccnc2c1O` [Ubistatin A], for which the AC50 came to 27.4 µM.

As for `O=[N+]([O-])c1cc[n+]([O-])cc1` [4-Nitropyridine-1-oxide], the AC50 turned out to be 80.5 µM.

In the case of `CCCCC(CC)COC(=O)C(C#N)=C(c1ccccc1)c1ccccc1` (stereo not drawn) [2-Ethylhexyl-2-cyano-3,3-diphenylacrylate], the half-maximal activity concentration (AC50) turned out to be 31 µM.

For the molecule `CC1(C)[C@H](C=C(Cl)Cl)[C@H]1C(=O)O[C@H](C#N)c1cccc(Oc2ccccc2)c1` [Cypermethrin], the AC50 was above 50 µM.

Consider `c1ccc2c(c1)[nH]c1cnccc12` [Norharman], for which the AC50 was 45.1 µM.

In the case of `O=C1c2ccccc2-c2n[nH]c3cccc1c23` [SP600125], the half-maximal activity concentration (AC50) is 11.6 µM.

Turning to `CCN(C(=O)c1cc(C)cc(OC[C@H](C)Nc2ccncc2)c1)C(C)C` [GW473178E methyl benzene sulphonic acid], the half-maximal activity concentration (AC50) is 51.7 µM.

As for `CCCCOC(=O)/C=C\C(=O)OCCCC` [Dibutyl maleate], the AC50 was 37.6 µM.

Consider `Nc1c(Br)cc(Br)cc1CN[C@H]1CC[C@H](O)CC1` [Ambroxolhydrochloride], for which the AC50 worked out at 24.9 µM.

In the case of `COCCCOc1ccnc(C[S+]([O-])c2nc3ccccc3[nH]2)c1C` (stereo not drawn) [Rabeprazole sodium], the AC50 was found to be 51.1 µM.

Consider `C=CCc1ccccc1OCC(O)CNC(C)C` (stereo not drawn) [Alprenolol], for which the AC50 came to 27.2 µM.

Regarding `O=C(Nc1ccccc1)c1ccccc1O` [Salicylanilide], the AC50 is 48.9 µM.

Turning to `Cc1oc(=O)oc1CN1CCN(c2cc3c(cc2F)c(=O)c(C(=O)O)c2n3C(C)S2)CC1` (stereo not drawn) [Prulifloxacin], the AC50 was above 50 µM.
